MCF10A rereplic: induces DNA re-replication in MCF 10a normal breast cells. MCF 10A DNA re-replication, Hoechst nuclear intensity, 48 h. 350,000 tested, 2.9% active. Potency, µM (titrated, usually from 46.1 µM), for inactives: at the top dose activity, positive = re-replication, most hits filed as activators; note: % of control where 0% means no effect; nearly all actives have a fitted effect of over 50% in size
SW480 rerep: DNA re-replication induction in SW480 cells; SW480 DNA re-replication, Hoechst DNA content imaging, 48 h; Potency, µM (series often up to 46.1 µM), inactives show top-dose re-replication activation, most hits filed as activators; 340,000 tested, 1.8% active; note: % of control where 0% means no effect; nearly all actives have a fitted effect of over 55% in size
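Readout is total intensity of Hoechst-stained nuclei, excited at 405 nm and collected at 500-530 nm. Compound treatment lasted 48 hr at 37 C in 5% CO2 before staining.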
KB-V1 MDR tox: kills drug-selected multidrug resistant KB-V1 cells | 400,000 tested, 3.4% active | Potency, µM (titrated, usually from 46.1 µM), hits mostly cytotoxic | KB-V1 MDR cells viability, CellTiter-Glo, 72 h; note: % is set by controls: 0 for no effect and ±100 for the full control effect; nearly all actives have a fitted effect of over 60% in size
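Readout: CellTiter-Glo luminescence, 10 min after addition. Cells: KB-V1 MDR subline, 72 h at 37 degrees C with compound. Analysis: corrected, normalized data fitted to concentration-effect curves.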
HT1080-NT tox: kills 2HG-producing HT-1080-NT fibrosarcoma cells. 360,000 tested, 1.6% active. Potency, µM (series often up to 46.1 µM), inactives show at the highest dose activity, negative = less viability, actives largely listed as cytotoxic. HT-1080-NT fibrosarcoma viability, CellTiter-Glo ATP luminescence, 48 h;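 note: NT is the 2HG producing partner of a matched IDH1 knockdown line; 0% = DMSO-treated cells and -100% = media-only wells without cells; nearly all actives have a fitted effect of over 55% in size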
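HT-1080-NT fibrosarcoma cells (2HG-overproducing), 750 cells/well in RPMI with 5% FBS, dosed after 2 h and incubated 48 h at 37C. CellTiter-Glo luminescence normalized to DMSO and no-cell wells; concentration-response curves fitted and classed.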
KB-3-1 cytotox: KB-3-1 parental cell cytotoxicity. 400,000 tested, 1.4% active. Potency, µM (top dose mostly 46.1 µM), most hits filed as cytotoxic. KB-3-1 viability, CellTiter-Glo ATP luminescence, 72 h; note: % is set by controls: 0 for no effect and ±100 for the full control effect; nearly all actives have a fitted effect of over 60% in size
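Screening of KB-3-1 cells (DMEM, 10% FBS, phenol-red free) ran from lowest to highest compound concentration; after 72 h at 37 °C viability was read luminescently and curves fitted.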
HT1080 IDH1KD tx: toxicity to HT-1080 IDH1 knockdown cells (counter line); 360,000 tested, 2% active; Potency, µM (doses to about 46.1 µM), inactives show at the highest dose activity, negative = toxicity, actives largely listed as cytotoxic; AID 686971; HT-1080 IDH1 knockdown viability, ATP luminescence, 48 h;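 note: 0% = DMSO wells and -100% = cell-free medium wells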
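HT-1080-IDH1KD cells (IDH1 knocked down), 750/well in RPMI with 5% FBS, treated with compound 48 h at 37 degrees C. Viability by CellTiter-Glo luminescence, normalised to DMSO and no-cell wells; concentration-response curves classed.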
An asterisk follows results filed as active; i = inactive; u = inconclusive; x = not tested or not shown; ! = a repeat was not active; [ ] = another dose, or the depositor's remark. In the library only some 7.9% were active in any assay of this set; here they are far more common. Calls come from the whole dose curve; as a rule, active = well fitted curve in the direction sought with a large enough effect; inconclusive = small, poorly fitted or top-dose-only effect, or another doubt; inactive = no such curve, though single readings can be large; an effect the other way counts as inactive or inconclusive. Potency is the fitted concentration of half-maximal effect.

SMILES	MCF10A rereplic	SW480 rerep	KB-V1 MDR tox	HT1080-NT tox	KB-3-1 cytotox	HT1080 IDH1KD tx
CC(=O)Nc1ccc(CN2C(=O)C(Cc3ccccc3)ON=C2c2ncccc2C)cc1 (stereo unspecified)	x	x	i	4%	i	1%
COC(=O)c1c(NC(=O)c2cc(=O)c3ccc(C)c(C)c3o2)sc2c1CCCC2	x	x	i	x	i	x
Cc1c(C(=O)OCC2CCCO2)[nH]c2c1C(=O)CC(c1ccc(N(C)C)cc1)C2 (stereo unspecified)	15%	23%	21µM*	-10%	u	-10%
CCOC(=O)c1cccc(-n2cccc2/C=C2\NC(=O)N(CC(=O)O)C2=O)c1	u	-4%	i	x	i	x
CC(C)(C)c1cc(C(=O)NNc2ccc(OC(F)(F)F)cc2)n(Cc2ccccc2)n1	18µM*	-35%	u	u	i	7.3µM*
Cc1ccc(NS(=O)(=O)N2CCCCC2)cc1	9%	5%	i	-12%	i	1%
CCN(CC)c1cc(C)c2cc(NC(=O)/C=C/c3ccccc3Cl)ccc2n1	x	x	i	x	13µM*	x
CCOC(=O)c1[nH]c2cc(OC)c(OC)cc2c1NC(=O)CN(C)C1CCCCC1	10%	0%	7.3µM*	2%	u	u
Cc1nnc(N2CCCC(C(=O)Nc3cccc(C(F)(F)F)c3)C2)c2nn(-c3ccccc3)c(C)c12 (stereo unspecified)	x	x	i	x	i	x
Cc1cc(C)c2cc(C#N)c(N3CCCC3)nc2c1	u	u	i	1%	i	-1%
Cc1ccc(S(=O)(=O)c2cnc(-c3ccccc3)[nH]c2=O)cc1	x	x	x	21%	x	2%
O=C(CN1C(=O)COc2ccccc21)Nc1ccccc1F	14%	4%	i	-1%	u	-2%
CC(=O)[C@@]1(O)Cc2c(O)c3c(c(O)c2[C@H](O[C@H]2C[C@H](N)[C@H](O)[C@H](C)O2)C1)C(=O)c1ccccc1C3=O	x	x	u	x	0.18µM*	x
O=C(CSc1nnc(COc2ccc(Br)cc2)o1)NC1CCCCC1	1%	0%	i	-1%	i	0%
Cc1ccc2nc(-c3ccc(-c4cccc(Cl)c4)cc3)c(NCc3ccccc3)n2c1	u	0.33µM*	i	-1%	i	-11%
COc1ccc(CCNS(=O)(=O)c2ccc(N3CCCC3=O)cc2)cc1	u	0%	i	-8%	i	-6%
NC(=O)c1ccc(NC(=O)CN2CCN(Cc3ccccc3)CC2)cc1	-2%	7%	i	11%	i	7%
COCCCN(Cc1ccco1)C(=O)c1cc2c(s1)-c1ccccc1OC2	x	x	10µM*	x	u	x
CCc1nc(N2CCCCC2C)c2oc3ccccc3c2n1 (stereo unspecified)	u	u	7.3µM*	u	u	u
CN(CC(=O)Nc1ccccc1Br)C(=O)CCCSc1nc2ccccc2[nH]1	4%	1%	u	1%	u	-5%
COc1cc(C(=O)N2c3ccccc3CC2C)cc(OC)c1OC (stereo unspecified)	-1%	5%	18µM*	-15%	u	0%[9.24 µM]
CCOc1ccc(Br)cc1S(=O)(=O)NC1CCCC1	11%	-4%	16µM*	2%	i	2%
COc1cccc(/C=C/C(=O)c2cccc([N+](=O)[O-])c2)c1	u	u	u	7%	u	17%
O=C(NCc1cccnc1)C1CCN(c2ccc(S(=O)(=O)N3CCOCC3)cc2Cl)CC1	11%	u	i	u	23µM*	u
CC(=O)C1CCN(c2ncc(-c3cccc(N(C)C)c3)s2)CC1	x	x	i	x	i	x
SMILES	MCF10A rereplic	SW480 rerep	KB-V1 MDR tox	HT1080-NT tox	KB-3-1 cytotox	HT1080 IDH1KD tx
CCCS(=O)(=O)NC(=O)C1(C)CCCN(C(=O)c2c(-c3ccccc3)noc2C)C1 (stereo unspecified)	x	x	i	3%	i	18%
O=C(Nc1nc(-c2ccccc2)cs1)C1CCCCN1S(=O)(=O)c1ccc(Cl)cc1 (stereo unspecified)	u	21%	13µM*	u	u	u
CCS(=O)(=O)N1CC(=O)N(c2cc(C)ccc2C)C(C)(C(=O)NC2CCCCC2)C1 (stereo unspecified)	x	x	i	x	i	x
CC(=O)Oc1ccc2c(c1)CCC1C2CCC2(C)C(OC(C)=O)CCC12 (stereo unspecified)	u	0%	10µM*	-1%	u	0%
CCOC(=O)c1c(-c2ccc(C)o2)csc1NC(=O)COC(=O)c1cccs1	9%	-3%	i	-4%	i	-10%
O=C(N/N=C/c1ccc(Br)cc1)c1ccccc1-n1cccc1	u	13µM*	15µM*	u	u	11µM*
COc1c(N2CCN(C(=S)NCc3ccccc3)C(C)C2)c(F)cc2c(=O)c(C(=O)O)cn(C3CC3)c12 (stereo unspecified)	2%	0%[9.22 µM]	i	u	u	18µM*
Cc1cccc(N2CCN(CCCNC(=O)C3CCCN(c4ncnc5c4nc4n5CCCCC4)C3)CC2C)c1 (stereo unspecified)	u	u	u	21µM*	u	16µM*
COc1ccccc1/C=C1\S/C(=N/NC(=O)c2cccc(Br)c2)NC1=O	10µM*	16%	u	u	8.2µM*	u
N#Cc1c(N)n(-c2ccc(C(=O)O)cc2)c2nc3ccccc3nc12	18µM*	u	i	1%	i	10%
CCOC(=O)c1ccc(NC2SC(=O)N(Cc3cccc(C(=O)O)c3)C2=O)cc1 (stereo unspecified)	x	x	i	x	i	x
COc1ccc(CCNC(=O)CCc2c(C)nc3c4cccnc4nn3c2C)cc1OC	x	x	i	x	i	x
CCN(Cc1cc(=O)oc2cc(C)ccc12)c1ccccc1	12%	-15%	i	u	i	-23%
COc1cc2oc(=O)ccc2cc1-c1c(OC)ccc2ccc(=O)oc12	2%	3%	u	14%	u	-20%
COc1ccc(/C=C/c2cc(C(F)(F)F)[nH]c(=O)n2)cc1OC	u	16µM*	i	-6%	u	-28%
Nc1cccc2c1C(=O)N(C(=O)/C=C/c1cccc(Br)c1)C2=O	21µM*	u	u	u	i	u
Cn1c(N)c(C(=O)COC(=O)c2ccc(-c3ccccc3)cc2)c(=O)n(C)c1=O	u	-4%	i	12%	i	4%
Cc1cccc(NC(=O)CSc2nnc(-c3cnccn3)n2Cc2ccco2)c1	-4%	-1%	i	-3%	i	-8%

High-throughput results: PubChem BioAssay, National Center for Advancing Translational Sciences (NCATS)
